# Assay results from PubChem BioAssay (NCATS).
# “And” between values parts separate entries of the source, which are not always exact repeats. Equal values may be shown once. Results filed as inconclusive are left out. Where a call stands in place of a potency, no number is given. The source made the active and inactive calls. Calls come from the whole dose curve; as a rule, active = well fitted curve in the direction sought with a large enough effect; inconclusive = small, poorly fitted or top-dose-only effect, or another doubt; inactive = no such curve, though single readings can be large; an effect the other way counts as inactive or inconclusive.
# Legend:
# [1] = test system: Zika virus NS2B-NS3 protease (unlinked complex); assay: Confirmatory screen GU AMC qHTS for Zika virus inhibitors (AID 1347153); note: nearly all actives have a fitted effect of over 70% in size;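 for potency: enzyme at 25 nM with substrate at 10 µM below its Km of 18.3 µM; potency is the fitted concentration of half-maximal effect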
# How it was run: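 Unlinked NS2B-NS3 complex (25 nM) in 10 mM Tris-HCl pH 8.0, 0.01% Tween 20 preincubated 15 min with compound, then 10 microM Bz-Nle-KRR-AMC (Km 18.3 µM). Fluorescence change over 15 min, normalized, Hill-fitted.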
# [2] = test system: Zika virus NS2B-NS3 protease; assay: Primary screen GU AMC qHTS for Zika virus inhibitors (AID 1347154); note: nearly all actives have a fitted effect of over 70% in size; note: potency is the fitted concentration of half-maximal effect
# How it was run: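 Unlinked Zika NS2B hydrophilic domain/NS3 protease domain noncovalent complex (25 nM final) in 10 mM Tris-HCl pH 8.0, 0.01% Tween 20, with AMC peptide substrate. Fluorescence (ex 340, em 450 nm) change over 15 min, room temperature; percent inhibition fitted to 4-parameter Hill equation.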
# [3] = Confirmatory screen NINDS Rhodamine qHTS for Zika virus inhibitors (AID 1347161); note: nearly all actives have a fitted effect of over 60% in size; note: potency is the fitted concentration of half-maximal effect
# How it was run: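 Purified NS2B-NS3 protease with the NS2B hydrophilic domain joined by a flexible linker (25 nM) in 10 mM Tris-HCl pH 8.0, 0.01% Tween 20, preincubated 15 min at RT with compound; Rhodamine110 peptide substrate 1.5 µM; fluorescence change over 15 min; 4-parameter Hill fit.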
# [4] = test system: Zika virus NS2B-NS3 protease (linked); assay: 384 well plate NINDS AMC confirmatory qHTS for Zika virus inhibitors (AID 1347163); note: nearly all actives have a fitted effect of over 50% in size; note: potency is the fitted concentration of half-maximal effect
# How it was run: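 Fluorescence at 355/460 nm was read after 25 minutes of cleavage of 30 microM Ac-VKTGKR-AMC at room temperature, in the dark. Before substrate addition, compounds (up to 1 mM final) sat ~15 minutes with 5, 30 or 60 nM linked protease. Signals were normalized to no-enzyme and no-inhibitor wells.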
# [5] = test system: Zika virus NS2B-NS3 protease (linked construct); assay: 384 well plate NINDS Rhodamine confirmatory qHTS for Zika virus inhibitors (AID 1347164);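 note: fluorescence from protease cleavage of Ac-LKRR-rhodamine 110 substrate; nearly all actives have a fitted effect of over 65% in size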; note: potency is the fitted concentration of half-maximal effect
# How it was run: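 Fluorescence at 485/538 nm was measured 25 minutes after adding 10 microM Ac-LKRR-Rd substrate, in the dark at room temperature. The protease (5, 30 or 60 nM final) had been preincubated ~15 minutes with compound; aprotinin as control.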
# [6] = biological target: Lysine-specific demethylase 5B (Homo sapiens) (UniProt Q9UGL1); assay: Optimization screen for KDM5B Histone Demethylases FDH coupled qHTS against the LOPAC library (AID 1347166)
# How it was run: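 KDM5BDeltaAP (200nM final) in 50mM HEPES pH 7.5, 0.01% Tween-20 was preincubated with compound for 10 min at room temperature. A substrate mix of 12.5uM H3K4Me3, 25uM a-ketoglutarate, ascorbate, Fe2+, NAD+ and formaldehyde dehydrogenase was then added. NADH fluorescence (340/450 nm) was read initially and after 30 min.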
# [7] = test system: Zika virus NS2B-NS3 protease (linked construct); assay: Primary screen NINDS Rhodamine qHTS for Zika virus inhibitors (AID 1347160); note: nearly all actives have a fitted effect of over 55% in size; note: potency is the fitted concentration of half-maximal effect
# How it was run: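 Each compound, titrated, sat 15 min with 25 nM linked protease before 1.5 microM Rhodamine110 substrate went in. Fluorescence gain over the next 15 min, in pH 8.0 Tris with Tween 20, gave Hill-fitted curves.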
# [8] = Confirmatory screen GU Rhodamine qHTS for Zika virus inhibitors qHTS (AID 1347157); note: nearly all actives have a fitted effect of over 70% in size; note: potency is the fitted concentration of half-maximal effect
# How it was run: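 Unlinked NS2B/NS3, 25 nM; Rhod110 peptide, 1.5 microM; compounds, up to 114 microM. Reaction run 15 min at RT in 10 mM Tris-HCl pH 8.0, 0.01% Tween 20; kinetic fluorescence change fitted with a 4-parameter Hill model.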
# [9] = ZIKV-mCherry secondary qHTS for Zika virus inhibitors (AID 1347158); note: potency is the fitted concentration of half-maximal effect
# How it was run: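 Percent infection is the share of Hoechst-identified Vero nuclei with mCherry signal above 450 RFU (3 SD over negative controls). Cells were infected with recombinant ZIKV-mCherry at MOI 1 after compound addition and imaged 48–72 h later.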
# Lysine-specific demethylase 5B (Homo sapiens), sequence (Q9UGL1 whole entry, looked up): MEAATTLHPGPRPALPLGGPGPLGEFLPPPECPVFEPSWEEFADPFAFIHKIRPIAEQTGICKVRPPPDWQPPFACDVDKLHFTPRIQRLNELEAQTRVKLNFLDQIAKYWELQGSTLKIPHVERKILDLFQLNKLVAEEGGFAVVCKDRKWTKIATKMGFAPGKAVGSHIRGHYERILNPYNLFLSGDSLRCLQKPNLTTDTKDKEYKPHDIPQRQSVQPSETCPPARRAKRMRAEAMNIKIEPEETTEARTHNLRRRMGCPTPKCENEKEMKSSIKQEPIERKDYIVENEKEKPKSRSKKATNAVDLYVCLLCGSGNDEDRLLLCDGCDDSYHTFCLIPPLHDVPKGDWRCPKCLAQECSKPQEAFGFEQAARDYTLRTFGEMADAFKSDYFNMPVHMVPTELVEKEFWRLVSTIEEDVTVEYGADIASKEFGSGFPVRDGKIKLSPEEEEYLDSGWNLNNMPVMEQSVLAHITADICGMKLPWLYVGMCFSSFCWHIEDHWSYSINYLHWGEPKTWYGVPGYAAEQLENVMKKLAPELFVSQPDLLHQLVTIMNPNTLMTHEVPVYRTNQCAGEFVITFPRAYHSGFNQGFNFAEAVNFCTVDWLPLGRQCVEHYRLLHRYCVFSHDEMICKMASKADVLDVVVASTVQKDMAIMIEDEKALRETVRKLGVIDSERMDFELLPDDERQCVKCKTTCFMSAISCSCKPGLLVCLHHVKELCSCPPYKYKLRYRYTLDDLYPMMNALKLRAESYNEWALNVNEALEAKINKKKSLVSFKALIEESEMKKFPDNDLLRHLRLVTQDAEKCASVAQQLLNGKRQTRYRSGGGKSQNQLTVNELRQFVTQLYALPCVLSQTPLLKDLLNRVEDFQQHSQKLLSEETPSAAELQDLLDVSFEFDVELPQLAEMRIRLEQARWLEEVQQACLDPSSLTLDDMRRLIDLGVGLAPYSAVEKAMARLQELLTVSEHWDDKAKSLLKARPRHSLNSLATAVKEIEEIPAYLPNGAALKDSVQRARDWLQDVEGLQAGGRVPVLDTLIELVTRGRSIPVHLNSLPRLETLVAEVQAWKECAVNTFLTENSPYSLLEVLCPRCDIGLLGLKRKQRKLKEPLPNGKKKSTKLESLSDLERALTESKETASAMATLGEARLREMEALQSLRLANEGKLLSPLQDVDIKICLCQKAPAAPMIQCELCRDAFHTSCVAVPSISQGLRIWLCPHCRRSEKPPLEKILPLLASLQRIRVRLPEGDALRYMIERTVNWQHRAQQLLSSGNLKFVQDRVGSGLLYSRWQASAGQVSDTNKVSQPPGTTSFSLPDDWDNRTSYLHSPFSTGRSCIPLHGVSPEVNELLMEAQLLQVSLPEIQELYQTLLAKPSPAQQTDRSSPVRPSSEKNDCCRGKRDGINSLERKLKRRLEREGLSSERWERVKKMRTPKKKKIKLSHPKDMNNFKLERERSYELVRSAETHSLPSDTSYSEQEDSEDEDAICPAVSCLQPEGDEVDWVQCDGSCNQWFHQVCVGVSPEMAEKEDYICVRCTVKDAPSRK
structure (smiles),measurement,setting,value
CC(C)c1onc(-c2c(Cl)cccc2Cl)c1COc1ccc(/C=C/c2cccc(C(=O)O)c2)c(Cl)c1,Potency,[1],24.1 µM (active)
same,Potency,[2],6.7 µM (active)
same,Potency,[3],2.47 µM (active)
same,Potency,[4],inactive
same,Potency,[5],inactive
COc1ccccc1-c1cccc(-c2c(O)c3cc(C#N)c(Cl)cc3[nH]c2=O)c1,Potency,[1],inactive
same,Potency,[2],49.4 µM (active)
same,Potency,[3],27.8 µM (active)
same,Potency,[4],50.1 µM (active)
same,Potency,[5],7.08 µM (active)
Cc1[nH]c(=O)c(C#N)cc1-c1ccc2nccn2c1,Potency,[1],inactive
same,Potency,[2],inactive
same,Potency,[3],inactive
same,outcome,[6],inactive
CCc1ccc(CCOc2ccc(CC3SC(=O)NC3=O)cc2)nc1 (configuration not stated),Potency,[2],inactive
COc1ccc2c3n(c(=NC(=O)c4cccnc4)nc2c1OC)CCN3,Potency,[2],inactive
Cc1cc([C@@H](C)Nc2ccccc2C(=O)O)c2nc(N3CCOCC3)cc(=O)n2c1,Potency,[2],inactive
O=C1[C@H](Cc2ccc(O)cc2)N2C(=O)CCN(C(=O)NCc3ccccc3)[C@H]2CN1Cc1cccc2ccccc12,Potency,[2],inactive
CCN(CC)CCCC(C)Nc1nc(C)cc(Nc2ccc3nc(C)cc(N)c3c2)n1 (configuration not stated),Potency,[2],inactive
Cc1c(C)c2c(c(C)c1O)CCC(C)(COc1ccc(CC3SC(=O)NC3=O)cc1)O2 (configuration not stated),Potency,[2],inactive
COCCNCCCn1c(C(=O)CF)c(-c2ccc(C)cc2)c2c(N)ncnc21,Potency,[2],inactive
CCC(C)(C)C(=O)O[C@H]1C[C@@H](C)C=C2C=C[C@H](C)[C@H](CC[C@@H]3C[C@@H](O)CC(=O)O3)[C@H]21,Potency,[2],inactive
COc1ccc(-c2c(-c3ccc(O)cc3O)n[nH]c2C)cc1,Potency,[2],inactive
CCCCNc1cc(C(=O)O)cc(S(N)(=O)=O)c1Oc1ccccc1,Potency,[1],inactive
Cn1c(=O)c(F)c(Nc2ccc(I)cc2F)c2c(=O)n(C[C@@H](O)CO)cnc21,Potency,[2],inactive
Cc1cc(C=c2sc3nc4ccccc4n3c2=O)c(C)n1-c1ccccc1,Potency,[2],inactive
Cc1[nH]c(=O)c(C#N)cc1-c1ccncc1,Potency,[1],inactive
same,Potency,[2],inactive
same,Potency,[3],inactive
COc1ccc(-c2ccc3c(N4CCOCC4)nc(N4C[C@@H](C)O[C@@H](C)C4)nc3n2)cc1CO,Potency,[1],27.1 µM (active)
same,Potency,[2],19.2 µM (active)
NC[C@H](O)c1ccc(O)c(O)c1,Potency,[2],10.2 µM (active) and 11.9 µM (active)
CCOc1cc(C=C2C(=O)N(c3ccccc3)N=C2C)cc(Cl)c1OCC(=O)OC,Potency,[2],inactive
Cc1cccc(-c2nn(C(=S)Nc3ccccc3)cc2-c2ccnc3ccccc23)n1,Potency,[2],inactive
CCCc1nc2c(C)cc(-c3nc4ccccc4n3C)cc2n1Cc1ccc(-c2ccccc2C(=O)O)cc1,Potency,[1],inactive
same,Potency,[2],inactive
same,Potency,[3],13.9 µM (active)
CCn1c(-c2nonc2N)nc2cnc(Oc3cccc(NC(=O)c4ccc(OCCN5CCOCC5)cc4)c3)cc21,Potency,[2],inactive
CC(C)(C)OC(=O)CN(Cc1ccc(Cl)cc1)Cc1ccc([N+](=O)[O-])s1,Potency,[2],inactive
CC(C=CC1=C(C)CCCC1(C)C)=CC=CC(C)=CC(=O)O,Potency,[2],inactive
CCOC(=O)C1=C[C@@]2(CC)CCCN3CCc4c(n1c1ccccc41)[C@H]32,Potency,[2],inactive
O=C(C1CC1)N1CC[C@@H](Cn2c(-c3ccc(-c4ccc5occc5c4)cc3)nc3cnccc32)C1,Potency,[1],24.1 µM (active)
same,Potency,[2],10.8 µM (active)
O=c1ncn2nc(Sc3ccc(F)cc3F)ccc2c1-c1c(Cl)cccc1Cl,Potency,[2],inactive
CCN(CC)CCCC(C)Nc1ccnc2cc(Cl)ccc12 (configuration not stated),Potency,[1],inactive
same,Potency,[2],inactive
same,outcome,[7],inactive [at 10.7 µM]
same,Potency,[3],inactive
same,outcome,[6],inactive
NNCCc1ccccc1,Potency,[2],inactive
CNC(=O)c1ccc(N2C(=S)N(c3ccc(C#N)c(C(F)(F)F)c3)C(=O)C2(C)C)cc1F,Potency,[2],inactive
CN1CCN(CCCN2c3ccccc3Sc3ccc(C(F)(F)F)cc32)CC1,Potency,[1],inactive
same,Potency,[2],inactive
same,Potency,[3],inactive
same,outcome,[6],inactive
COc1ccc(-c2oc3cc(OC)ccc3c2C(=O)c2ccc(C#N)cc2)cc1,Potency,[2],inactive
COc1cc2c(cc1OC)CN(CCc1ccc(NC(=O)c3cccc4c(=O)c5cccc(OC)c5[nH]c34)cc1)CC2,Potency,[8],44.1 µM (active)
same,Potency,[3],55.5 µM (active)
OCCn1cc(-c2cnc3nnn(Cc4ccc5ncccc5c4)c3n2)cn1,Potency,[8],inactive
CCn1cc(C(=O)O)c(=O)c2cc(F)c(N3CCNC(C)C3)c(F)c21 (configuration not stated),Potency,[2],29.9 µM (active)
same,Potency,[3],inactive
COc1cc2nccc(Oc3ccc(NC(=O)NC4CC4)c(Cl)c3)c2cc1C(N)=O,Potency,[2],inactive
same,Potency,[7],inactive
CC(C)OC(=O)C1=CN(C(=O)c2ccc(F)c(F)c2)CC(C)(C)c2c1[nH]c1ccccc21,Potency,[2],inactive
same,Potency,[7],inactive
C1COC(NC(C2CC2)C2CC2)=N1,Potency,[2],inactive
same,outcome,[6],inactive
OC(CN1CCC(Cc2ccc(F)cc2)CC1)c1ccc(Cl)cc1 (configuration not stated),Potency,[2],inactive
same,outcome,[6],inactive
C[C@H](NC(=O)Cc1cc(F)cc(F)c1)C(=O)N[C@@H]1C(=O)N(C)c2ccccc2-c2ccccc21,Potency,[2],inactive
same,Potency,[7],inactive
CNC(=O)c1ccc(C)c(-n2c(C)cc(OCc3ccc(F)cc3F)c(Br)c2=O)c1,Potency,[2],inactive
same,Potency,[7],inactive
CCC(C)N(C)C(=O)c1cc2ccccc2c(-c2ccccc2Cl)n1 (configuration not stated),Potency,[2],inactive
same,outcome,[6],inactive
O=C1CCC(N2C(=O)c3ccccc3C2=O)C(=O)N1 (configuration not stated),Potency,[2],inactive
same,outcome,[6],inactive
NCCCC(N)(C(=O)O)C(F)F (configuration not stated),Potency,[2],inactive
same,outcome,[6],inactive
C#Cc1cccc(Nc2ncnc3cc(OCCOC)c(OCCOC)cc23)c1,Potency,[2],inactive
same,Potency,[7],inactive
O=c1[nH]c(-c2ccc(C(F)(F)F)cc2)nc2c1CSCC2,Potency,[2],inactive
same,Potency,[7],inactive
O=C(c1cc(Cc2n[nH]c(=O)c3ccccc23)ccc1F)N1CCN(C(=O)C2CC2)CC1,Potency,[2],inactive
same,Potency,[7],inactive
Cc1cnc(NC(=O)C2=C(O)c3ccccc3S(=O)(=O)N2C)s1,Potency,[2],inactive
same,outcome,[6],inactive
CCCS(=O)(=O)Nc1ccc(F)c(C(=O)c2c[nH]c3ncc(Cl)cc23)c1F,Potency,[2],inactive
same,Potency,[7],inactive
Cc1cn[nH]c1,Potency,[2],inactive
same,outcome,[6],inactive
O=c1[nH]cnc2[nH]ncc12,Potency,[2],inactive
same,outcome,[6],inactive
CC(C)NCC(O)COc1ccc(COCCOC(C)C)cc1 (configuration not stated),Potency,[2],inactive
same,outcome,[6],inactive
Cc1cc(Nc2nc(N[C@@H](C)c3ncc(F)cn3)ncc2Cl)n[nH]1,Potency,[2],inactive
same,Potency,[7],inactive
COc1cc(F)c(F)c(Nc2ccc(I)cc2F)c1NS(=O)(=O)C1(C[C@H](O)CO)CC1,Potency,[2],inactive
same,Potency,[7],inactive
O=C(O)COCCN1CCN(C(c2ccccc2)c2ccc(Cl)cc2)CC1 (configuration not stated),Potency,[2],inactive
same,outcome,[6],inactive
O=c1n(CCCN2CCN(c3cccc(Cl)c3)CC2)nc2ccccn12,Potency,[2],26.7 µM (active)
same,Potency,[3],inactive
O=C(Nc1ccc(F)c(C(F)(F)F)c1)Nc1nnc(-c2ccncc2)s1,Potency,[2],inactive
same,Potency,[7],2.82 µM (active)
Cc1cnc(Nc2ccc(OCCN3CCCC3)cc2)nc1Nc1cccc(S(=O)(=O)NC(C)(C)C)c1,Potency,[2],inactive
same,Potency,[7],inactive
CCCC(CCC)C(=O)O,Potency,[2],inactive
same,outcome,[6],inactive
CCCc1nn(C)c2c(=O)[nH]c(-c3cc(S(=O)(=O)N4CCN(C)CC4)ccc3OCC)nc12,Potency,[2],inactive
same,Potency,[7],inactive
CC[C@@H](C)[C@H](NC(=O)[C@H](CC1CCCCC1)NC(=O)c1ccno1)C(=O)N1CCC2(CCc3ccccc32)CC1,Potency,[2],inactive
same,Potency,[7],inactive
CCOC(=O)N1CCC(=C2c3ccc(Cl)cc3CCc3cccnc32)CC1,Potency,[2],inactive
same,outcome,[6],inactive
Nc1ccc(S(=O)(=O)Nc2ccnn2-c2ccccc2)cc1,Potency,[2],inactive
same,outcome,[6],inactive
Cc1ccc(N(CC2=NCCN2)c2cccc(O)c2)cc1,Potency,[2],inactive
same,outcome,[6],inactive
c1ccc([C@H]2CN3CCSC3=N2)cc1,Potency,[2],inactive
same,outcome,[6],inactive
Cc1n[nH]c(C)c1Cc1sc2c(c1C(=O)N1C[C@H](O)CO1)c(=O)n(C)c(=O)n2CC(C)C,Potency,[2],inactive
same,Potency,[7],inactive
CNCc1ccc(-c2[nH]c3cc(F)cc4c3c2CCNC4=O)cc1,Potency,[2],24.1 µM (active)
same,Potency,[7],inactive
Cc1cc(SCc2sc(-c3ccc(C(F)(F)F)cc3)nc2C)ccc1OCC(=O)O,Potency,[9],inactive
Cc1cc2c(C(C)C)c(O)c(O)c(C=O)c2c(O)c1-c1c(C)cc2c(C(C)C)c(O)c(O)c(C=O)c2c1O,Potency,[9],2.51 µM (active)
